Source: PubChem BioAssay (NCI)
Compounds without any hit were thinned out: in the full panel of roughly 83,000, 20% have a hit.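 Method: cells in 96-well plates; compound added at one concentration; 48 h incubation; percent growth measured; values under 10 scored active.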 Values without a mark were called inactive. Activity calls are given as the source filed them.

Experiments:
Test in all cases: NCI-60 one-dose screen, 48 h (100 = growth as untreated, 0 = no growth, -100 = all killed)
Details in all cases: 10 µM unless noted
[1] = test system: NCI-H23 lung
[2] = test system: NCI-H226 lung
[3] = test system: NCI-H322M lung
[4] = test system: HOP-62 NSCLC
[5] = test system: NCI-H460 lung
[6] = test system: NCI-H522 lung
[7] = test system: A549/ATCC NSCLC
[8] = test system: 786-0 renal
[9] = test system: COLO 205 colon
[10] = test system: DU-145 prostate
[11] = test system: K-562 leukemia
[12] = test system: MALME-3M melanoma
[13] = test system: MDA-MB-231 breast
[14] = test system: RXF 393 renal
[15] = test system: SF-268 CNS
[16] = test system: SF-295 CNS
[17] = test system: SF-539 CNS
[18] = test system: UACC-257 melanoma
[19] = test system: M14 melanoma

SMILES | growth [1] | growth [2] | growth [3] | growth [4] | growth [5] | growth [6] | growth [7] | growth [8] | growth [9] | growth [10] | growth [11] | growth [12] | growth [13] | growth [14] | growth [15] | growth [16] | growth [17] | growth [18] | growth [19]
COc1ccc(C(=O)OC2C(OC3C(O)COC(O[C@H]4C[C@H]5[C@@H]6CC=C7C[C@@H](O)CC[C@]7(C)[C@H]6CC[C@]5(C)[C@H]4[C@H](C)C(=O)CCC(C)C)C3OC(=O)C(C)C)OCC(O)C2O)cc1 (some centres undefined) | 43.1% | 10.9% | 58.6% | -14.2% (active) | 0.329% (active) | -46.1% (active) | 16.1% | -1.64% (active) | -47.9% (active) | 38.4% | -29.8% (active) | 6.67% (active) | 36.5% | -59.4% (active) | -9.13% (active) | -60.5% (active) | -66.2% (active) | -50% (active) | -61.4% (active)
CC1=CC(=O)OC1C/C=C(\C)CCC1[C@@]2(C)CCC[C@@](C)(C(=O)O)C2CC[C@@]1(C)O (some centres undefined) | 68.4% | 43.7% | 55% | 51.7% | 9.27% (active) | 59.3% | 29.3% | 54.6% | 86.7% | 36.8% | 28.4% | 58.4% | 34.3% | 49.2% | 71.4% | 85.5% | 81.3% | 48.6% | 25.7%
CCN(CC)c1ccc(/C=C2/NC(=O)NC2=O)cc1 | 44.6% | 81.5% | 79.1% | 53.4% | 20.6% | 14.5% | 59.1% | 48% | 3.89% (active) | 64.3% |  | 42% | 57.5% | 50.3% | 57% | 23.6% | 6.57% (active) | 72.9% | 8.99% (active)
CCCCCCCCCCCC1=NC(C)(C)CN1CCO | 65.1% | 88.2% | 87.7% | 56.4% | 46.2% | 69.2% | 89.9% | 70.4% | -57.7% (active) | 77.8% |  | 88.9% | 53.7% | 35.4% | 67.2% | 81.4% | 78.9% | 77.9% | 48.4%
N#CCCn1cnc2c(N)ncnc21 | 101% | 95.9% | 123% | 94.6% | 108% | 97.7% | 99.9% | 96.7% | 120% | 108% |  | 125% | 94.2% | 120% | 110% | 102% | 97.8% | 102% | 102%
CC[C@]1(O)C[C@H]2CN(CCc3c([nH]c4ccccc34)C(C(=O)OC)(c3cc4c(cc3OC)N(C)[C@H]3[C@@](O)(C(=O)OC)[C@H](OC(C)=O)[C@]5(CC)[C@@H]6C[C@@H]6CN6CC[C@]43[C@@H]65)C2)C1 (some centres undefined) | 19.8% | -25.3% (active) | 53.8% | 24.6% | 10.7% | -9.66% (active) | 19.8% | -8.75% (active) | -73.3% (active) | 12.1% |  | 20.5% | -12% (active) | 35% | -4.98% (active) | -15.1% (active) | -22% (active) | 68.2% | -72% (active)
CS(=O)(=O)c1ccc(C(=O)N/N=C/c2cccc3ccccc23)cc1 | 89.6% | 83.7% | 93.9% | 74.9% | 66.8% | 4.48% (active) | 41.3% | 90.9% | 85.7% | 88.8% | 27.8% | 69.7% | 97.1% | 99.3% | 85.7% | 76% | 89.3% | 41.1% | 66.8%
O=C(NO)c1ccc(CNc2cccc3nc(C4CC4)n(-c4ccccc4)c(=O)c23)cc1 | -48.4% (active) | 44.4% | 37.7% | 21.5% | 22.6% | 19.2% | 15.3% | 24.8% | 8.11% (active) | 3.14% (active) | 11.2% | 36.7% | 26.4% | -18.7% (active) | 7.14% (active) | 12.9% | 9.38% (active) | 37.6% | 18.4%
COc1ccccc1CNCCCN1C(=O)c2ccc3c4c(ccc(c24)C1=O)C(=O)N(CCCCNCCCN)C3=O | -41.7% (active) | 62.6% | 5.96% (active) | 40.1% | -38.5% (active) | -78.4% (active) | 33% | 40% | -83.7% (active) | -72.6% (active) |  | -95.6% (active) | 9.1% (active) | -4.56% (active) | 2.12% (active) | 54.8% | -61.1% (active) | -95% (active) | -49.3% (active)
C=C1C(=O)O[C@H]2[C@H]1CC/C(COC(=O)NCc1c[nH]c3ccc(OC)cc13)=C\CC[C@@]1(C)O[C@@H]21 | 51.6% | 27.9% | 84.9% | 49.2% | 33.7% | -72.8% (active) | 29.6% | -59.2% (active) | -69.2% (active) | -10.4% (active) | 3.23% (active) | -31% (active) | -6.78% (active) | -93.3% (active) | 45.2% | 63.5% | -23.3% (active) | -16.3% (active) | -48% (active)
CN(C)c1nc(-c2ccco2)n2nc(-c3ccc(Cl)cc3)cc2n1 | 77.5% | 52% | 69.8% | 38% | 27.7% | 71.5% | 49.6% | 43.4% | 67.6% | 77% | 67.4% | 98.6% | 54.3% | 51% | 66.6% | 56% | 63.4% | 98.7% | 87%
COc1ccc([C@H]2c3[nH]c4ccccc4c3C[C@H]3C(=O)N(CCCCCCC(=O)NO)CC(=O)N23)cc1 | 34.6% | 76.9% | 53.2% | 42.9% | 47% | 4.51% (active) | 60% | 83.6% | 22.9% | 24.2% | 6.77% (active) | -4% (active) | 45.3% | 22.2% | 69.7% | 34.8% | 38.1% | 27.7% | 22.4%
CCCCCCCCCCCCCCCCCC(=O)OCCCCCCCCCCCCC | 108% | 97.2% | 130% | 125% | 117% | 111% | 99.5% | 119% | 121% | 117% | 119% | 130% | 135% | 109% | 106% | 117% | 101% | 108% | 114%
c1coc(CNc2c3ccccc3nc3ccccc23)c1 | 63.6% | 62.9% | 65% | 69.6% | 56.5% | 47.3% | 61.9% | 65.7% | 35.2% | 76% | 44.7% | 90.4% | 60.5% | 61.5% | 85.7% | 53.9% | 65.9% | 81.7% | 79.7%
Clc1ccc(-c2nc(-c3cccs3)no2)cc1 | 89.9% | 97.3% | 99.4% | 85.9% | 97.4% | 85.8% | 94.8% | 94.5% | 109% | 97.4% | 101% | 111% | 84.2% | 114% | 102% | 108% | 102% | 86.4% | 105%
COc1cccc(/C(C)=N/NC(=O)CSc2nc3ccccc3c(=O)n2CCc2ccc(S(N)(=O)=O)cc2)c1 | 31.6% | 89.1% | 58.2% | 35% | -53.2% (active) | 42.2% | 15.6% | -26.9% (active) | 42.9% | 18.4% | 32% | -15.2% (active) | -25.5% (active) | 57.9% | 36.1% | 44% | -18.1% (active) | 45.2% | 27.3%
